Records with an inconclusive call do not appear. A number with no mark means an inactive call. Activity calls are given as the source filed them. The call rests on the fitted dose curve; in most records, active means well fitted curve in the direction sought with a large enough effect; inconclusive means small, poorly fitted or top-dose-only effect, or another doubt; inactive means no such curve, though single readings can be large or run the other way.
Potency means the concentration at half of the fitted maximal effect.

This assay can be described thus: Secondary Assay for Inhibitors of Human Cdc-like kinase 4 (Clk4): HEK-293 Cell Viability Assay.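 Further: cytotoxic hits lower the ATP light signal so activity reflects loss of viability.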 On activity change, negative = cytotoxicity: % of control where 0% means no effect. The note with it: HEK-293 viability, ATP luminescence (CellTiter-Glo), 24/48 h; series mostly up to 46.1 µM; activity change, negative = cytotoxicity: at the top concentration. In a few lines: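 Cytotoxicity was measured as ATP luminescence (CellTiter-Glo) after 24 or 48 h compound exposure at 37 degrees C. HEK-293 cells in MEM with 10% FBS had been seeded 4 h earlier.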
Take `Cc1nc(CSc2ncnc3ccc(-c4ccc5c(c4)OCO5)cc23)cs1`: the “activity change, negative = cytotoxicity” value is 1.36%. Take `CCNC(=O)c1ccc(-c2ccc3ncnc(NCc4nccs4)c3c2)o1`: the “activity change, negative = cytotoxicity” value was -4.27%.

On to `Cc1ccc(CNc2ncnc3ccc(-c4ccc(C(=O)O)o4)cc23)o1`, for which the “activity change, negative = cytotoxicity” value is -11.4%. Same read-out and setting: the same measure for `Cc1ccc(CN(C)c2ncnc3ccc(-c4ccc(CO)n4C)cc23)o1`: -21.2%; for `CCCNc1ncnc2ccc(-c3ccc4c(c3)OCO4)cc12`: 4.07%. On to `c1nc(OCc2cnc[nH]2)c2cc(-c3ccc4c(c3)OCO4)ccc2n1`, for which the “activity change, negative = cytotoxicity” value was 5.34%.

For the compound `COc1cccc(-c2ccc3ncnc(NCc4cccs4)c3c2)c1`, the “activity change, negative = cytotoxicity” value was -9.42%. For the compound `CCOC(=O)c1ccc(-c2ccc3ncnc(NCc4csc(C)n4)c3c2)o1`, the “activity change, negative = cytotoxicity” value is -8.57%.

In the case of `Cc1nc(C)c(-c2ccc3ncnc(NCc4ncc[nH]4)c3c2)s1`, the “activity change, negative = cytotoxicity” value is -19.3%. Turning to `OCc1ccc(-c2ccc3ncnc(NCCc4cnc[nH]4)c3c2)o1`, the “activity change, negative = cytotoxicity” value is -7.68%. Consider `Clc1cccc(-c2ccc3ncnc(NCc4cccnc4)c3c2)c1`, for which the “activity change, negative = cytotoxicity” value is -22.8%. In the case of `Fc1c(-c2ccc3ncnc(NCc4cccs4)c3c2)ccc2c1OCO2`, the “activity change, negative = cytotoxicity” value was -2.4%.

Consider `CN(Cc1ccco1)c1ncnc2ccc(-c3ccoc3)cc12`, for which the “activity change, negative = cytotoxicity” value was -9.24%. `Clc1cccc(-c2ccc3ncnc(NCc4ccc5c(c4)OCO5)c3c2)c1`: the “activity change, negative = cytotoxicity” value was -13.9%. In the case of `Cc1cccc(CNc2ncnc3ccc(-c4ccc5c(ccn5C)c4)cc23)c1`, the “activity change, negative = cytotoxicity” value was -29.1%. Still for that read-out and setting: with `Fc1cccc(CNc2ncnc3ccc(-c4ccccc4Cl)cc23)c1` the figure was -7.67%. For `Clc1cccc(-c2ccc3ncnc(NCc4cccs4)c3c2)c1`, the “activity change, negative = cytotoxicity” value was -15%.

For the compound `Cn1ccc2cc(-c3ccc4ncnc(NCc5ccc6c(c5)OCO6)c4c3)ccc21`, the “activity change, negative = cytotoxicity” value is -17.8%. As to `c1nc(N2CCNCC2)c2cc(-c3ccc4c(c3)OCO4)ccc2n1`, the “activity change, negative = cytotoxicity” value is -12.9%. Turning to `CN1CCN(c2ncc3nc(-c4cn(C)c5ccccc45)c(=O)n(Cc4cccs4)c3n2)CC1`, the Potency was 8.88 µM (active).

In the case of `Cc1csc(CNc2ncnc3ccc(-c4cccnc4)cc23)c1`, the “activity change, negative = cytotoxicity” value was 0.236%. On the same count and under the same terms, with `c1nc(NCc2ccc3c(c2)OCO3)c2cc(-c3ccoc3)ccc2n1` the figure was -9.32%.

Turning to `Cc1nc(CNc2ncnc3ccc(-c4ccoc4C)cc23)cs1`, the “activity change, negative = cytotoxicity” value is -29.3%. Same read-out and setting: the same measure for `c1cncc(CNc2ncnc3ccc(-c4ccoc4)cc23)c1`: -11.3%; for `CCOC(=O)c1ccoc1-c1ccc2ncnc(NCCc3cnc[nH]3)c2c1`: 0.328%; for `Cc1cccc(CNc2ncnc3ccc(-c4ccoc4)cc23)c1`: -23.2%.

Source of the values: PubChem BioAssay AID504534 (National Center for Advancing Translational Sciences (NCATS), 2011).
